# According to PubChem BioAssay:
# Activity calls are given as the source filed them.
# What was measured:
# [1] = optical density shifts of acrAB sulA E. coli – strain DRC41, OD650, 48 h, E. coli filamentation inducer project, primary screen (AID 1152); details: higher = more signal, called active from +8 up or from −8 down;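 also: E. coli MC1000 strain DRC41 lacking acrAB efflux pump and sulA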
# [2] = probe aLefty1 binding on compound microarray – biochemical, small-molecule microarray, 635/667 nm fluorescence, primary screen (AID 1153); details: higher = more signal;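 also: score merges spot fluorescence with signal-to-noise ratio from the scanned slide images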
# [3] = plasmodial surface anion channel blockers, osmotic lysis – cell-based, P. falciparum Indochina, OD700, 1 h, primary screen (AID 1154); details: P. falciparum Indochina infected RBC osmotic lysis, higher = more signal, called active from +8 up or from −8 down
# [4] = plasmodial surface anion channel blockers, osmotic lysis – cell-based, P. falciparum Indochina, OD700, 2 h, primary screen (AID 1155);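 also: lysis reports solute entry through the parasite surface anion channel PSAC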; details: P. falciparum Indochina infected erythrocytes, higher = more signal, called active from +8 up or from −8 down
# [5] = changes in parasitized red cell lysis, either direction – P. falciparum Indochina, OD700, 3 h, PSAC antagonist project, primary screen (AID 1156); details: P. falciparum-infected erythrocytes, osmotic lysis, higher = more signal, called active from +8 up or from −8 down
# [6] = plasmodial surface anion channel blockers, osmotic lysis – cell-based, P. falciparum Indochina, OD700, 18 h, primary screen (AID 1157); details: P. falciparum Indochina infected erythrocytes, osmotic lysis OD700, 18 h; higher = more signal, called active from +8 up or from −8 down
# [7] = S6 kinase pathway phospho-S6 level changes – cell-based, A549, cytoblot, luminescence, serum-stimulated, primary screen (AID 1158); details: 5 h, higher = more signal;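 also: serum-stimulated A549 lung adenocarcinoma cells; signal is phosphorylated S6 detected by cytoblot immunostaining with HRP secondary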
# [8] = biological target: NADPH oxidase 2 (Homo sapiens) (UniProt P04839); test: compounds shifting NOX2 Amplex Red fluorescence – cell-based, HEK293-NOX2, PMA-stimulated, NOX inhibitor project, primary screen (AID 1159); details: 45 min, higher = more signal, called active from +8 up or from −8 down; also: test concentration not given here
# [9] = biological target: NADPH oxidase 4 (Homo sapiens) (UniProt Q9NPH5); test: compounds shifting NOX4 Amplex Red fluorescence – cell-based, HEK293-NOX4, tetracycline-induced, NOX inhibitor project, primary screen (AID 1160); details: HEK293-NOX4, Amplex Red H2O2 fluorescence, 45 min; higher = more signal, called active from +8 up or from −8 down
# [10] = biological target: NADPH oxidase 5 (Homo sapiens) (UniProt Q96PH1); test: compounds shifting NOX5 Amplex Red fluorescence – cell-based, HEK293-NOX5, NOX inhibitor project, primary screen (AID 1161); details: HEK293-NOX5, ionomycin, 45 min, higher = more signal
# [11] = compound effects on lung adenocarcinoma cell viability – A549, calcein-AM fluorescence, 48 h, basal, profiling panel (AID 1162); details: higher = more signal; also: test concentration not given here
# [12] = compound effects on differentiated 3T3-L1 adipocyte viability – cell-based, 3T3-L1 adipocytes, calcein-AM fluorescence, 48 h, basal, profiling panel (AID 1163); details: 3T3-L1 adipocytes viability, higher = more signal; also: test concentration not given here
# [13] = compound effects on hepatocellular carcinoma cell viability – HepG2, calcein-AM fluorescence, 48 h, basal, profiling panel (AID 1164); details: higher = more signal; also: test concentration not given here
# [14] = compound effects on multiple myeloma cell viability – MM1S, calcein-AM fluorescence, 48 h, basal, profiling panel (AID 1165); details: higher = more signal;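 also: viability of MM1S multiple myeloma cells under basal unstimulated conditions; test concentration not given here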
# [15] = calcein-AM signal in unstimulated myeloma cells – cell-based, calcein-AM fluorescence, 48 h, PK04 Diversity Set, profiling panel (AID 1166); details: RPMI8226 myeloma viability, higher = more signal;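 also: cells grown under basal conditions without added stimulus; test concentration not given here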
# [16] = JC-1 mitochondrial signal, unstimulated HepG2 cells – cell-based, JC-1 fluorescence, 24 h, 100 nL compound, profiling panel (AID 1167); details: HepG2 mitochondrial potential, higher = more signal; also: test concentration not given here
# [17] = JC-1 mitochondrial signal, unstimulated adipocytes – cell-based, JC-1 fluorescence, 3T3-L1 adipocytes, 24 h, 100 nL compound, profiling panel (AID 1168); details: JC-1 mitochondrial fluorescence, higher = more signal, called active from +8 up or from −8 down; also: test concentration not given here
# [18] = JC-1 mitochondrial signal, unstimulated myeloma cells – cell-based, JC-1 fluorescence, RPMI8226, 24 h, 100 nL compound, profiling panel (AID 1169); details: JC-1 mitochondrial potential fluorescence, higher = more signal; also: test concentration not given here
# [19] = JC-1 mitochondrial signal, unstimulated MM1S myeloma – cell-based, JC-1 fluorescence, 24 h, 100 nL compound, profiling panel (AID 1170); details: MM1S mitochondrial potential, higher = more signal; also: test concentration not given here
# [20] = resazurin metabolic signal in A549 cells – cell-based, resazurin fluorescence, 24 h, PK04 Diversity Set, profiling panel (AID 1171); details: A549 viability, higher = more signal, called active from +8 up or from −8 down; also: test concentration not given here
# NADPH oxidase 4 (Homo sapiens), sequence (Q9NPH5 whole entry, looked up): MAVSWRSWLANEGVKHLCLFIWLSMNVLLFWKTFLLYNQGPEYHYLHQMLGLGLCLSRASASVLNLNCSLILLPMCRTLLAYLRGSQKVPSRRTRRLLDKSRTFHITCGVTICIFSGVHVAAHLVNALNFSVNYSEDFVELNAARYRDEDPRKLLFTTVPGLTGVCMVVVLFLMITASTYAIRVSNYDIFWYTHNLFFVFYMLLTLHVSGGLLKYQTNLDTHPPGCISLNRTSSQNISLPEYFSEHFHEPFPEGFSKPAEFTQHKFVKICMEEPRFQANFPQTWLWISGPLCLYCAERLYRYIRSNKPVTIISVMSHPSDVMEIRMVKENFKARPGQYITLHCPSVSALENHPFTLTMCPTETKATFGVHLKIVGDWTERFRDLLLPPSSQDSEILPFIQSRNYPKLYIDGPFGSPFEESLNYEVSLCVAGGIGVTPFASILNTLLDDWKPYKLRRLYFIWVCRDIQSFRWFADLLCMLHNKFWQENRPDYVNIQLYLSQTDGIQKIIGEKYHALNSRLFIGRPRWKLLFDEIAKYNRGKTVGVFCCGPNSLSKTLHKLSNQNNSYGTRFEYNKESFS
# NADPH oxidase 2 (Homo sapiens), sequence (P04839 whole entry, looked up): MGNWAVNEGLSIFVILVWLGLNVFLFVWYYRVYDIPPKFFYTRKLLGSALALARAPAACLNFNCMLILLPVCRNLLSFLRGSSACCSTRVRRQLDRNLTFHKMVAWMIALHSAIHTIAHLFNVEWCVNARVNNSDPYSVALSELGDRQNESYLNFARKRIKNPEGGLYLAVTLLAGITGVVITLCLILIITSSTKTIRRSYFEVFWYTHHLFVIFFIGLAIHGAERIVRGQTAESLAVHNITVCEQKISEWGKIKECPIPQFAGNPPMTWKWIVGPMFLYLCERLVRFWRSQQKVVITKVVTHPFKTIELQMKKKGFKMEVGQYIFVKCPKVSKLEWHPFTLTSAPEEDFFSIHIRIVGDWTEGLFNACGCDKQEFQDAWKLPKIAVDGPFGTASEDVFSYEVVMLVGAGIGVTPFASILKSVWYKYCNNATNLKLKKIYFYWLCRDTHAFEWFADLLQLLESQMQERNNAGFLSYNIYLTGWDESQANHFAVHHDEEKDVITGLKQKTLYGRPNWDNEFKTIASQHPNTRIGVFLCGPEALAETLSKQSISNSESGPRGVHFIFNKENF
# NADPH oxidase 5 (Homo sapiens), sequence (Q96PH1 whole entry, looked up): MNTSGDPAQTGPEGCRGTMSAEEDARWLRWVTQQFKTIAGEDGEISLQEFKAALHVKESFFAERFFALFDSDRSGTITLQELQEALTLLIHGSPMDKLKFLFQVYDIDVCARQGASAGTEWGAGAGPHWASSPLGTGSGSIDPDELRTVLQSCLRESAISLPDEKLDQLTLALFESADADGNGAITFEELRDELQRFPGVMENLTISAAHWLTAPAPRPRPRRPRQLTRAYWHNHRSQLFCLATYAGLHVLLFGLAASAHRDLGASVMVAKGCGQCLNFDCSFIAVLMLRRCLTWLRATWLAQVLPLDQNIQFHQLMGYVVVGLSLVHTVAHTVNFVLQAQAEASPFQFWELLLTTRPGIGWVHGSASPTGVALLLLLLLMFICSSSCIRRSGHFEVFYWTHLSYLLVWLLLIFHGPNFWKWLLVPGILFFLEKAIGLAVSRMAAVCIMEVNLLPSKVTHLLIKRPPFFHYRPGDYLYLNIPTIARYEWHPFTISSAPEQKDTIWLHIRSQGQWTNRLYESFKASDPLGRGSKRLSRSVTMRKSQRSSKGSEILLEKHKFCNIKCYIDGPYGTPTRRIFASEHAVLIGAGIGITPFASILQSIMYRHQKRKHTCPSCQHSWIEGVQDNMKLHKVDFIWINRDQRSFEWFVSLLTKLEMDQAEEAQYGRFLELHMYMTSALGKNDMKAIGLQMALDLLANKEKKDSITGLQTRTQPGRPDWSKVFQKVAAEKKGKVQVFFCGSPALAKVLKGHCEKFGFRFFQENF
SMILES,z-score [1],composite z-score [2],z-score [3],z-score [4],z-score [5],z-score [6],z-score [7],z-score [8],z-score [9],z-score [10],z-score [11],z-score [12],z-score [13],z-score [14],z-score [15],z-score [16],z-score [17],z-score [18],z-score [19],z-score [20]
COC(=O)C(CC#Cc1ccc2c(c1)[C@]1(C(=O)N2)[C@H](C(=O)O)[C@H]2C(=O)O[C@H](c3ccccc3)[C@H](c3ccccc3)N2[C@@H]1c1ccccc1OCCO)C(=O)OC,-1.21 (inactive),0.658,4.19 (inactive),0.487 (inactive),-5.95 (inactive),-0.008 (inactive),0.029,1.37 (inactive),-1.33 (inactive),1.19,-0.045,-0.182,-0.219,-3.26,-4.09,-2.93,-0.236 (inactive),-0.441,-1.98,-0.327 (inactive)
CC(C)C(O)C1C=CC2C(=O)N(C)C(=O)C2N1N(c1ccccc1)c1ccccc1 (stereo not given),-0.573 (inactive),0.213,0.321 (inactive),0.167 (inactive),-0.255 (inactive),1.05 (inactive),-1.38,-0.71 (inactive),-0.583 (inactive),-0.828,-0.659,-1.24,0.689,0.0007,0.0729,-0.0204,-0.291 (inactive),-0.286,-0.387,-0.391 (inactive)
C=C(COC)/C(=C/C[C@@H](OC(=O)c1ccncc1)c1ccc(OCCO)cc1)c1cnc2ccccc2c1,0.634 (inactive),0.497,23.1 (active),5.56 (inactive),1.59 (inactive),1.19 (inactive),-0.0567,-1.17 (inactive),-0.596 (inactive),-1.84,0.101,1.48,-0.0465,-0.289,-0.594,1.86,-0.892 (inactive),0.674,0.464,0.549 (inactive)
C[C@@H]1ON(c2ccc(C(=O)OC(C)(C)C)cc2)[C@H](c2ccc(Br)cc2)[C@H]1C(=O)N1C(=O)OC[C@H]1Cc1ccccc1,0.351 (inactive),-0.0241,0.393 (inactive),0.358 (inactive),-0.65 (inactive),0.428 (inactive),0.479,-0.495 (inactive),0.0298 (inactive),0.191,0.136,0.393,0.889,-0.486,-0.403,0.401,-0.728 (inactive),-1.1,0.24,1.23 (inactive)
COC(=O)c1c(CC[C@@H](CO)NC(=O)N[C@H](Cn2cc(-c3ccccc3C)nn2)C(C)C)oc(C(C)=O)c1C(=O)OC,0.206 (inactive),-0.112,0.791 (inactive),-0.0484 (inactive),1.56 (inactive),-0.52 (inactive),1.29,-3.2 (inactive),-2.16 (inactive),-1.77,-0.657,1.55,0.308,-0.759,-0.607,-0.24,0.37 (inactive),-0.353,-1.27,-1.26 (inactive)
O=C1O[C@@H](c2ccccc2)[C@@H](c2ccccc2)N2[C@@H](c3ccc(O)cc3)[C@]3(C(=O)Nc4ccc(C#CCCO)cc43)[C@@H](C(=O)NC[C@H](O)c3ccccc3)[C@H]12,0.646 (inactive),0.279,2.75 (inactive),0.31 (inactive),0.283 (inactive),0.0695 (inactive),-0.318,-0.247 (inactive),-0.718 (inactive),-0.159,0.479,0.269,0.333,-0.121,0.671,-1.93,-1.16 (inactive),0.198,-0.667,0.588 (inactive)
C=C(COC)/C(=C/C[C@@H](OC(=O)c1ccncc1)c1cccc(OCCO)c1)c1cnc2ccccc2c1,-0.0626 (inactive),0.664,18.8 (active),6.49 (inactive),-1.32 (inactive),1.29 (inactive),0.507,-1.47 (inactive),-0.256 (inactive),-3.1,0.0954,0.542,-1.03,-2.17,-0.307,0.862,-1.76 (inactive),0.187,0.276,-0.634 (inactive)
COC(=O)Cn1c(C(=O)N2CCCC2)cc2c1C[C@H]1CN(C(=O)c3ccccc3)[C@@](Cc3ccc(F)cc3)(C(=O)OC)[C@@H]21,-0.246 (inactive),-0.041,1.32 (inactive),-0.428 (inactive),-0.865 (inactive),-1.71 (inactive),3.59,0.215 (inactive),1.31 (inactive),-1.46,1.13,0.0791,0.476,-0.297,0.63,0.669,-1.47 (inactive),-0.135,-1.68,-0.581 (inactive)
CC(=O)n1cc(C(O)C2C=CC3C(=O)N(Cc4ccccc4)C(=O)C3N2n2cnnc2)c2ccccc21 (stereo not given),-1.32 (inactive),-0.0867,8.09 (active),2.31 (inactive),0.927 (inactive),1 (inactive),-0.386,-0.0716 (inactive),-0.738 (inactive),-0.392,-0.919,-0.0245,-0.392,-1.12,0.125,-1.07,-0.623 (inactive),0.563,-0.321,-0.756 (inactive)
